The supplement of paper PMC6555819

Assays:
Experiment in all cases: PBM binding z-score (relative to random genomic background probes); higher = stronger binding; sequences stand for … in GC…GCGATTGACAGCGTAGAATGAAGG
[1] = test system: FXR:RXRa (NR concentration 270 nM, RXRa partner concentration 90 nM)
How it was run: (§1)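 The probes on custom Agilent 4×180K protein-binding microarrays were double-stranded, with 34-nt variable regions bearing direct-repeat seeds, single-nucleotide variants, half-site ablations and random human genomic background sequences. Incubation lasted 1 h with ligand-free nuclear receptor dimers in PBS pH 7.4, 2% milk, 0.02% Triton X-100, 1 mM DTT, 0.2 mg/mL BSA and 0.4 mg/ml salmon testes DNA. Antibodies against each partner (one per run) detected bound dimers, and fluorescence scans were regression-normalized. Binding z-scores take the random background probes as reference.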

[2] = test system: LXRa:RXRa (NR concentration 270 nM, RXRa partner concentration 90 nM)
How it was run: as §1

[3] = test system: LXRa homodimer (NR concentration 270 nM)
How it was run: as §1

[4] = test system: LXRb:RXRa (NR concentration 270 nM, RXRa partner concentration 90 nM)
How it was run: as §1

[5] = test system: LXRb homodimer (NR concentration 270 nM)
How it was run: as §1

[6] = test system: PPARa:RXRa (NR concentration 270 nM, RXRa partner concentration 90 nM)
How it was run: as §1

[7] = test system: PPARg:RXRa (NR concentration 180 nM, RXRa partner concentration 90 nM)
How it was run: as §1

[8] = test system: PPARg:RXRa 270nM:90nM, anti-RXR (NR concentration 270 nM, RXRa partner concentration 90 nM)
How it was run: as §1

[9] = test system: PPARg:RXRa 30nM:10nM, anti-RXR (NR concentration 30 nM, RXRa partner concentration 10 nM)
How it was run: as §1

[10] = test system: PPARg:RXRa 90nM:30nM, anti-RXR (NR concentration 90 nM, RXRa partner concentration 30 nM)
How it was run: as §1

Sequence | PBM binding z-score [1] | PBM binding z-score [2] | PBM binding z-score [3] | PBM binding z-score [4] | PBM binding z-score [5] | PBM binding z-score [6] | PBM binding z-score [7] | PBM binding z-score [8] | PBM binding z-score [9] | PBM binding z-score [10]
TCATGTAGGTAAAAGGTGAAAGTCGGTGTGGTAA | 1.69 | 1.64 | 0.309 | 1.98 | 0.274 | 5.78 | 9.58 | 8.82 | 8.8 | 9.11
CAAACTAAGTCACCGGAAGGTCAAAGTCCGCATG | 3.59 | 3.86 | 3.92 | 3.75 | 1.12 | 4.07 | 2.05 | 2.78 | 0.812 | 2.18
ACAGTCAGGTGATGAAGGTAACTCAGGCTATCAT | 0.11 | -0.185 | -0.351 | -0.331 | -0.338 | 0.116 | 0.349 | -0.0826 | 0.0143 | -0.0221
CCTGCTAGGTCATGGTCAGATAATCTACAGTATG | 3.8 | 2.5 | 0.343 | 1.93 | 0.146 | 3.64 | 2.85 | 2.71 | 0.675 | 1.95
ACTATTAGTTGACTTAGGCCAACCGATACGACGC | 0.313 | 0.281 | 0.278 | 0.209 | 1.1 | 0.0554 | 1.05 | 0.478 | 0.505 | 0.622
TGAATGAGGTTAAAGATCAGGGCACGTGGCGTCG | 2.95 | 2.69 | 0.0826 | 1.81 | 0.456 | 4.53 | 5.69 | 6.11 | 4.67 | 6.24
TCTTGTAGATCAAGCAGGCTAAGAAAGCCTGAGT | -0.142 | -0.307 | -0.525 | -0.376 | -0.474 | 0.113 | -0.409 | 0.913 | 2.4 | 1.59
ACTATTAGTTGACTTAGGACAACCGATACGACGC | 0.502 | 0.291 | 0.606 | 0.299 | 0.989 | 0.0286 | 1.11 | 0.164 | 0.448 | 0.273
AGAACGAGGGCAATGAGTGGATAGCACGGGTGGC | 0.0707 | 0.00914 | -0.454 | -0.474 | -0.905 | 1.12 | 1.49 | 0.671 | 0.264 | 0.612
TTACCAAGATGAAGGTCGTTGATCCCTCTGTAGA | 1.47 | 1.91 | -0.0555 | 1.48 | -0.663 | 1.33 | 0.406 | 1.7 | 1.5 | 1.72
GCTACTAGTTGAAAGGGCAACCGAATGATTCTCG | 0.0739 | 0.67 | -0.0669 | 0.754 | -0.373 | 2.62 | 3.76 | 5.17 | 3.07 | 5.08
GCTGCTAGGTCAACAGATGGTCAGCTAAAGCTCG | 3.13 | 2.22 | -0.297 | 1.37 | -0.198 | 2.99 | 2.43 | 2.5 | 0.277 | 1.86
CCGACTGAGGCAAGGTTACCATAACGCACAGCCA | 0.169 | 0.738 | -0.295 | 0.593 | -0.805 | 0.985 | 0.898 | 0.236 | -0.466 | 0.134
ACAAACAGGTGAGTGAAGGTAACTCAGCTGGACG | 0.326 | -0.0872 | -0.278 | -0.542 | -0.3 | 0.367 | 0.682 | 0.103 | 0.0977 | 0.229
ATCTCTAGGTAAAGATAGTTCAGTGAGTGCAAAT | -0.0159 | 4.06 | 1.22 | 0.833 | 0.569 | 0.673 | 0.242 | 0.661 | 0.182 | 0.714
ATAGACAGGTGAGTGAAGGTAACTCAGCTGGACG | 0.729 | 0.567 | -0.416 | -0.043 | 0.00945 | 0.437 | 0.69 | 0.369 | 0.155 | 0.444
AGCACGAGGGCAATGAGTTGATAGCACGGGTGGC | 0.125 | 0.129 | -0.673 | -0.297 | -0.733 | 0.58 | 0.928 | -0.00435 | -0.788 | -0.265
GGAACGATGGCATTCGAGTTGATAGCATGGCGAT | -0.471 | -0.604 | -0.706 | -0.979 | -1.12 | -0.689 | 0.643 | -0.465 | -0.325 | -0.434
AGAATGAGGTTATTAAGATCAGGGCATTGCGGTC | 1.9 | 1.95 | 0.705 | 1.39 | -0.0987 | 2.66 | 1.67 | 2.33 | 1 | 1.39
TCATATAGGTAAACGCTAGGTGAAAGTCCGATCT | 1.11 | 0.968 | 0.15 | 0.833 | -0.0724 | 1.7 | 1.29 | 2.43 | 3.95 | 3.34
GGAACGAGGGCAAGTTGATAGCAGAGTTTGATGG | 1.07 | 0.522 | -0.269 | 0.278 | -0.586 | 1.74 | 1.19 | 1.03 | -0.0238 | 0.39
TCTTGTAGACCAATAGAGGTTAAGAAAGTGCGCT | 0.806 | 3.66 | 0.598 | 1.84 | 0.292 | 2.14 | 0.00378 | 1.69 | 2.88 | 1.93

Sequence | PBM binding z-score [1] | PBM binding z-score [2] | PBM binding z-score [3] | PBM binding z-score [4] | PBM binding z-score [5] | PBM binding z-score [6] | PBM binding z-score [7] | PBM binding z-score [8] | PBM binding z-score [9] | PBM binding z-score [10]
TAGCCTAGGACATGGGCCAGTATACCACGCGAAC | -0.615 | -0.64 | -0.616 | -0.618 | -0.673 | -0.454 | 0.715 | -0.284 | -0.595 | -0.49
CGTCCAAGGTCAAAGGTCAGAGAAGAGATGACGG | 8.35 | 7.24 | 3.55 | 6.68 | 1.89 | 7.26 | 10.7 | 9.26 | 8.39 | 9.75
ACTAGTTGATCAGCTGAGGTCACACACAATTCGG | 3.31 | 2.93 | 1.91 | 3.51 | 0.605 | 3.89 | 1.6 | 2.33 | 0.574 | 1.42
CGAACTACGTCAGAACAGGACAGTGAAGGATGAT | -0.457 | -0.582 | -0.294 | -1.05 | -0.438 | -0.716 | 0.632 | -0.752 | -0.147 | -0.37
CAAACTAGGTCACGATAGGTCAAAGTCGAATGAC | 5.83 | 8.21 | 5.31 | 6.9 | 1.01 | 6.14 | 9.76 | 7.74 | 6.05 | 7.79
CCTACTGGGCCAGGAAAGGTCATTGATTCAGTGA | 3.42 | 4.12 | 3.32 | 3.74 | -0.202 | 4.18 | 1.95 | 3.03 | 0.929 | 2.15
CCTAGCAGGCCCGGGTCACTCAAGCATTTCGCTT | 1.18 | 1.11 | -0.362 | 1.25 | -0.958 | 2.17 | -0.225 | 0.755 | -0.825 | 0.0676
GCTAGGAGGCCATTTGGGTCACTCAATGACGGGC | 0.677 | 0.0368 | -0.495 | 0.118 | -0.985 | 1.73 | 0.825 | 0.402 | -0.518 | 0.187
CCGACTGGGGCATAAAGTTACCATAAGCCAGCCC | -0.335 | -0.54 | -0.298 | -0.42 | -1.15 | 0.0732 | 0.855 | 0.803 | -0.215 | 0.313
GATACAGGGTCAGCCAGAGGCCAGAGTATGGAAA | 4.61 | 2.94 | -0.284 | 2.56 | -0.975 | 4.69 | 4.13 | 3.7 | 0.98 | 2.28
CCGACTGGGCCACGAAAGGTCATTGATTCAGTGA | 3.33 | 4.99 | 3.8 | 4.13 | -0.0773 | 4.31 | 3.41 | 4.06 | 1.52 | 3.16
CGTCAAAGTTCAAGGTAGCGTAACAGAAAGCAGC | 5.54 | 5.8 | 2.95 | 3.18 | 0.738 | 4.56 | 3.8 | 5.04 | 2.26 | 3.89
ACTAGTTGGTCAGCTGAGGTCACATACAATTCGG | 2.13 | 2.95 | 2.7 | 3.37 | 0.543 | 3.41 | 1.77 | 1.98 | 0.658 | 1.17
CCAGACAGGTGAGAAGGTAAGTCAGCCTCGATTA | 0.146 | 0.152 | -0.318 | 0.215 | -0.265 | 0.66 | 0.255 | 0.254 | -0.405 | -0.0734
TCGAGTAGGCTAGGGGCATTCAGAATGGCGTCGA | -0.172 | -0.557 | -0.903 | -0.262 | -1.16 | 0.162 | -0.111 | 0.716 | 0.676 | 0.504
GCAGACAGGTGAAACGCAAGTAACTCAGGGTGGC | -0.454 | -0.128 | -0.469 | -0.359 | -0.954 | 0.613 | 0.63 | -0.0352 | -0.456 | -0.429
TGTCAAACTTCAAAGGTAACGTAAGTATCCACAC | 0.417 | 0.363 | -0.174 | 0.695 | 0.266 | 0.877 | 0.587 | 0.784 | 0.906 | 0.841
GCTATTAGTTGAAAGGGCAACCCAATGATTCTCG | 0.453 | 0.68 | 0.645 | 0.925 | -0.181 | 2.4 | 2.65 | 4.29 | 1.81 | 3.88
ATCTCTAGGTAAGAATCAGTTCAGTGAAGAACGC | 0.825 | 0.702 | 0.74 | 0.521 | 0.992 | 0.326 | 0.0299 | 0.324 | 0.4 | 0.435
CAAACTAGGTCAGGAAAGGTCAAAGTCGAATGAC | 6.17 | 6.74 | 6.35 | 6.12 | 1.93 | 6.08 | 8.46 | 6.82 | 4.45 | 6.88
GATAGCAGGCCATTTGGGTCACTCAATGACGGGC | 0.302 | -0.115 | -0.247 | 0.0936 | -0.607 | 1.73 | 1.4 | 1.12 | -0.311 | 0.763
TCGAGTAGGTTAGGGGCATACAGAATGGCGTCGA | 0.679 | 0.555 | -0.335 | 0.825 | -0.198 | 1.39 | 1.04 | 1.65 | 1.4 | 1.6
